# Platelet DG rel – modulates dense granule release in human platelets; 300,000 tested, 0.22% active; AID 1663; human platelet-rich plasma, SFLLRN dense granule ATP release, luminescence; inhibition, %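 (compounds screened at 7.5 µM in platelet-rich plasma)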;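 active means mean replicate score, as percent of positive control, at or above 50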
# WT yeast gro inh – growth inhibition of WT yeast, mitochondrial fusion screen | mitochondrial fusion phenotypic screen, WT strain | inhibition, % at 10 µM | 190,000 tested, 2.1% active; in the data active means inhibition above about 58%; tested in S. cerevisiae
# TPT1 inhibitor – blocks Candida albicans tRNA 2'-phosphotransferase; AID 1962; recombinant caTPT1, FP RNA substrate dephosphorylation; 300,000 tested, 0.81% active; inhibition, % at 5 µM;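 active means inhibition above the mean of all tested compounds plus 3 SD, set per screening campaign, cut at about 24% in these data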;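 further: plate controls were DMSO alone for no effect and ferristatin control at 100 nM for full effect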
# SKKanGAS inh – inhibitors of SKKanGAS S. pyogenes growth in kanamycin (SK-promoter or general growth effect); BacTiter-Glo, 6 h; inhibition, % at 7.5 µM; 300,000 tested, 1.3% active; AID 1662;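 active means mean replicate score, as percent of positive control median, at least 50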;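 further: strain carries kanamycin resistance gene driven by streptokinase promoter and grows in 40 µg/ml kanamycin; loss of luminescence reflects streptokinase promoter inhibition or plain growth inhibition; 0% = median of DMSO wells and 100% = positive control at its reference dose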
# Rtt109 Vps75 – C. albicans Rtt109 histone acetyltransferase inhibition. inhibition, % at 34.9 µM. 330,000 tested, 0.16% active. AID 540336. purified Rtt109/Vps75, ThioGlo CoA-SH fluorescence, 4 h;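 active means inhibition of at least 50% in every replicate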
# PHOSPHO1 block – blocks human PHOSPHO1 phosphatase activity; recombinant PHOSPHO1, absorbance phosphatase assay; 290,000 tested, 1.1% active; Q8TCT1; AID 1565; inhibition, % at 13.3 µM; in the data active means inhibition above about 60%
# Target sequence (Q8TCT1 whole entry, looked up): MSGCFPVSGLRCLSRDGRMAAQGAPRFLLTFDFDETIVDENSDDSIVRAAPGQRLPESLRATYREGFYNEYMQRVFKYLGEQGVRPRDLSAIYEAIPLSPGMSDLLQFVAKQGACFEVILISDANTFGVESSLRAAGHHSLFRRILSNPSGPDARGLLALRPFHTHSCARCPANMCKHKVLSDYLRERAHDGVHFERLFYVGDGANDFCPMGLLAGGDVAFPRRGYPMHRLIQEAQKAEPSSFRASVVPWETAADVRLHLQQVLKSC
# caTPT1 confirm – TPT1 (C. albicans) inhibition, confirmation; shares compounds with TPT1 inhibitor; recombinant caTPT1, fluorescence polarization, RNase T1 coupled; inhibition, % at 5 µM; 2,400 tested, 74% active;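 active means inhibition above the primary screen limit, the mean inhibition of all tested compounds plus 3 SD, cut at about 25% in these data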
# RNase T1 inh – RNase T1 inhibition in TPT1 counter-screen; shares compounds with TPT1 inhibitor; RNase T1 cleavage, fluorescence polarization, 1536-well; inhibition, % at 5 µM; 2,400 tested, 83% active; AID 2153;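 active means inhibition above the solvent-only control well mean plus 3 SD, limit set per screening run, cut at about 23% in these data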;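 further: plate controls were DMSO wells with enzyme for no effect and wells without RNase T1 for full effect; inhibitors block cleavage so intact labeled substrate keeps polarization high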
# Target sequence (P00651 whole entry, looked up): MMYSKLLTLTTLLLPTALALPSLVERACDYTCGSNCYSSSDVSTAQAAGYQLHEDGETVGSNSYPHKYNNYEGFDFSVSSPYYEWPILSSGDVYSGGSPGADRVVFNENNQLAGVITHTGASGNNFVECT
# * hit, by the source's call; · = no result given; + = active, no number. Most compounds without a hit are left out; they make up all but 3.9% or so of the library.
SMILES,Platelet DG rel,WT yeast gro inh,TPT1 inhibitor,SKKanGAS inh,Rtt109 Vps75,PHOSPHO1 block,caTPT1 confirm,RNase T1 inh
CC(=O)C1=NOC(CNc2ncc(C(F)(F)F)cc2Cl)C1 (centres undefined),-1.9,0.0,143.1*,0.1,-0.9,33.5,11.5,10.7
Cc1ccc(Nc2nc(-c3ccccc3)c(CC(=O)O)s2)cc1,-0.5,-20.6,56.5*,-0.9,·,10.8,21.6,31.2*
COc1ccc(C(=O)/C=C/Nc2ccc(S(=O)(=O)Nc3cc(OC)nc(OC)n3)cc2)c(OC)c1,-13.2,·,36.1*,24.9,6.1,1.5,38.9*,49.5*
CCN(CC)C(=O)Cn1c(C)c(/C=C/c2cc[n+](C)cc2)c2ccccc21,0.9,·,108.2*,2.8,6.3,-2.0,108.2*,106.9*
CC(C)n1nnnc1SCC(=O)N1CCN(Cc2ccc3c(c2)OCCO3)CC1,·,·,·,·,2.4,·,·,·
O=C(O)C1Nc2c(Cl)cc(Cl)cc2C2C=CCC12 (centres undefined),10.3,·,33.2*,10.6,-3.0,-46.8,11.2,16.5
CC(C)CN(C(=O)C1CCC1)c1c(N)n(Cc2ccccc2)c(=O)[nH]c1=O,·,·,·,·,18.6,·,·,·
CC(C)(C)Nc1nc(N2CCCC2)nc(N2CCCC2)n1,-6.6,11.0,-4.4,-9.1,-4.8,3.8,·,·
COc1ccc(Cl)cc1NC(=O)CN(C)CC(=O)Nc1ccccc1N1CCOCC1,10.3,17.1,-1.9,14.1,-3.3,8.6,·,·
COC(=O)[C@]1(C)N[C@H](CN(C)C(=O)c2ccc(F)cc2)[C@@H]2C(=O)N(C)C(=O)[C@@H]21,·,·,·,·,-8.7,·,·,·
Cc1cccc(N2CCN(C(=O)c3ccc4c(c3)NC(=O)C(CSCc3ccc(F)cc3)N4)CC2C)c1 (centres undefined),-9.1,·,122.1*,2.1,·,23.9,61.9*,74.3*
N#C/C(=C\N1CCN(Cc2ccc3c(c2)OCO3)CC1)c1nc2ccccc2s1,3.6,15.6,52.3*,20.9,-3.4,7.4,57.5*,66.0*
O=C(CN1C(=O)/C(=C\C=C\c2ccccc2)SC1=S)Nc1ccc(F)cc1,-9.8,-7.2,11.8,9.7,0.2,-39.4,·,·
Cc1nc2ccccc2c(=O)n1/N=C/c1ccc2ccccc2c1O,-3.7,·,54.1*,54.9*,0.0,11.6,25.9*,34.5*
COc1ccc(NC(=O)Nc2cccc3c2O[C@H](CN(C)Cc2ccc(-c4ccccc4)cc2)[C@@H](C)CN([C@H](C)CO)C3=O)cc1,·,·,·,·,-4.1,·,·,·
CC1(c2ccc(OC(F)F)cc2)NC(=O)N(CC(=O)NCCC2=CCCCC2)C1=O (centres undefined),·,·,·,·,-8.9,·,·,·
O=C(N/N=C/C=C/c1ccc([N+](=O)[O-])cc1)c1cccs1,3.5,12.5,43.8*,2.0,4.9,5.7,30.0*,45.8*
CCOC(=O)Sc1nc2ncncc2[nH]1,·,·,·,·,6.1,·,·,·
Cc1cccc(C)c1-n1c(C)cc(/C=N\Nc2ccc([N+](=O)[O-])cn2)c1C,4.3,20.4,74.7*,12.0,-1.5,51.5,67.2*,79.0*
O=C(O)c1ccccc1N/N=C/C1=C(N2CCOCC2)C(=C\c2ccccc2)/CC1,-0.5,·,24.6*,27.8,25.5,-9.7,93.5*,102.2*
COC(=O)Nc1ccc(S(=O)(=O)N2CCN(C)CC2)cc1,12.4,-39.5,1.0,5.3,-1.6,-1.6,·,·
CCN(CC(=O)Nc1c(F)cccc1F)C(=O)C1CCCN(C(=O)c2ccc(Cl)cc2)C1 (centres undefined),9.1,·,5.3,-6.9,-5.4,-0.6,·,·
CCN(C(=O)COn1nnc2ccc(S(=O)(=O)N(C)C)cc21)C1CCS(=O)(=O)C1 (centres undefined),·,·,·,·,-0.5,·,·,·
Cn1nccc1C(=O)N/N=C/c1c(O)ccc2ccccc12,-1.3,·,36.8*,35.4,-48.6,29.0,43.6*,49.4*
COc1cc(/C=C2/CCC/C(=C\c3cc(O)c(OC)c(Cl)c3)C2=O)cc(Cl)c1O,4.5,·,36.4*,42.9,-1.0,-35.8,18.7,23.2*
SMILES,Platelet DG rel,WT yeast gro inh,TPT1 inhibitor,SKKanGAS inh,Rtt109 Vps75,PHOSPHO1 block,caTPT1 confirm,RNase T1 inh
COCCNS(=O)(=O)c1ccc2c(c1)Cc1cc(S(=O)(=O)NCCOC)ccc1-2,1.4,·,-2.8,-4.7,-4.5,·,·,·
CC[C@]12c3[nH]c4ccc(Cl)cc4c3CCN1C(=O)[C@@H](CC(=O)NCCCN(C)C)C[C@@H]2C(=O)N1CCN(C(=O)c2ccco2)CC1,·,·,·,·,18.7,·,·,·
N#C/C(=C/c1ccc(N2CCCCC2)o1)C(=O)Nc1ccc(Cl)cc1,10.2,4.5,186.8*,2.2,-7.8,28.1,191.5*,173.8*
Oc1c(/C=N/c2ccccn2)sc2ccccc12,85.9*,·,44.8*,26.2,-6.9,10.6,56.6*,67.2*
Cc1ccc(S(=O)(=O)CCSc2nc(C)cc(C(F)(F)F)c2C#N)cc1,-1.1,16.2,39.8*,-4.0,0.2,-0.8,57.7*,69.4*
Cn1c(N/N=C/c2cc3ccccc3nc2Cl)nc2ccccc21,60.4*,69.2*,68.9*,5.7,-5.2,-15.9,10.0,18.9
Cc1cc(C)c2cc3c(N)c(C(=O)N4CCc5ccccc5C4)sc3nc2c1,5.5,-1.6,26.1*,13.5,-6.6,1.8,21.4,37.1*
Cn1c(SCc2nc3ccccc3[nH]2)nnc1-c1cccnc1,-0.3,4.2,-0.4,-3.4,6.8,24.5,·,·
COc1ccc(/C=C(\C#N)c2nc3ccccc3[nH]2)cc1O,3.8,·,·,-2.2,-2.1,18.7,·,·
CCCCCCCCS(=O)C1CCS(=O)(=O)C1 (centres undefined),-3.0,-10.0,-0.7,5.0,7.4,48.3,·,·
Cc1ccc(NC(=O)C(=O)NNC(=O)c2ccccc2C)cc1Cl,3.3,9.7,0.7,21.3,9.2,-18.1,·,·
O/C(=C\c1ccc2ccccc2n1)c1ccc(O)cc1O,25.6,3.3,98.0*,-1.2,4.5,16.8,109.9*,107.9*
CCN(CC)CCNC(=O)C1CCN(S(=O)(=O)c2c(C)noc2/C=C/c2ccccc2F)CC1,3.7,·,-0.1,-2.9,6.1,12.3,·,·
CC(=O)NCCc1ccc(C(=O)COC(=O)c2cc(C)oc2C)cc1,·,·,·,·,-4.2,·,·,·
CCOC(=O)N1CCN(/C=C(\C#N)c2nc3ccccc3s2)CC1,9.5,-9.8,75.0*,3.1,14.7,7.5,43.8*,53.6*
CCOc1ccccc1C(=O)NCC(=O)NNC(=O)CN(C)S(=O)(=O)c1ccc(Cl)cc1,-4.1,·,-0.3,-0.5,-10.7,·,·,·
CCC(CC)C1C(C#N)=C(N)SC(N)=C1C#N,-6.9,-2.6,38.5*,0.2,-3.6,-5.8,14.7,15.1
N#C/C(=C\c1ccc(N2CCOCC2)o1)C(=O)Nc1ccc(O)cc1,1.9,9.3,+,-22.4,2.8,30.5,194.2*,176.2*
COC(=O)c1cc(NC(=O)c2cccc(Cl)c2)c(=O)oc1/C=C/Nc1cc(C)cc(C)c1,11.6,-0.3,194.0*,20.7,·,40.8,166.3*,155.4*
